# Experimental data from PubChem BioAssay (EPA / NIEHS).
# The source made the active and inactive calls. The calls were made as follows: active = hit-call score of the fitted dose curve at least 0.9, where 1 is the maximum; inactive = score below 0.9.
# Tests used:
# [1] = read-out: Interleukin-1 alpha (IL1a), IL1A (gene 3552); test: BSK_KF3CT_IL1a: BioMAP Diversity Plus: KF3CT Assay for Interleukin-1 alpha (IL1a) Biomarker Activity (AID 2283070); conditions: primary human keratinocytes with fibroblasts; actives raise or lower the signal
# Procedure, shortened: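 Human keratinocyte plus foreskin fibroblast primary co-culture, sampled 24 h after chemical dosing. IL-1a measured by ELISA; responses fitted bidirectionally against DMSO baseline (negative control), so gain or loss of signal both count.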
# [2] = read-out: TIMP metallopeptidase inhibitor 2 (TIMP2), TIMP2 (gene 7077); test: BSK_KF3CT_TIMP2: BioMAP Diversity Plus: KF3CT Assay for TIMP metallopeptidase inhibitor 2 (TIMP2) Biomarker Activity (AID 2283071); conditions: primary human keratinocytes with fibroblasts; actives raise or lower the signal
# Procedure, shortened: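 Human primary keratinocyte/foreskin fibroblast co-culture dosed with chemical and sampled at 24 h. TIMP-2 levels quantified by ELISA; bidirectional fitting against DMSO negative control as baseline.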
# [3] = read-out: Transforming growth factor beta 1 (TGFb1), TGFB1 (gene 7040); test: BSK_KF3CT_TGFb1: BioMAP Diversity Plus: KF3CT Assay for Transforming growth factor beta 1 (TGFb1) Biomarker Activity (AID 2283072); conditions: primary human keratinocytes with fibroblasts; actives raise or lower the signal
# Procedure, shortened: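 Human keratinocyte plus foreskin fibroblast primary co-culture, dosed with chemical for 24 h. TGF-b1 quantified by ELISA. Activity fitted bidirectionally against DMSO negative control as baseline.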
# [4] = read-out: C-C motif chemokine 2 (Homo sapiens) (UniProt P13500); test: BSK_KF3CT_MCP1: BioMAP Diversity Plus: KF3CT Assay for Monocyte Chemoattractant Protein 1 (MCP1/CCL2) Biomarker Activity (AID 2283073); conditions: primary human keratinocytes with fibroblasts; actives raise or lower the signal
# Procedure, shortened: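 Human keratinocyte–foreskin fibroblast co-culture; MCP-1 measured by ELISA 24 h after dosing. Bidirectional fit vs DMSO; cytotoxicity tracked by SRB total protein in parallel cultures.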
# [5] = read-out: Matrix Metallopeptidase 9 (MMP9), MMP9 (gene 4318); test: BSK_KF3CT_MMP9: BioMAP Diversity Plus: KF3CT Assay for Matrix Metallopeptidase 9 (MMP9) Biomarker Activity (AID 2283074); conditions: primary human keratinocytes with fibroblasts; actives raise or lower the signal;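 as to AC50: MMP9 protein level quantified by ELISA in the co-culture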
# Procedure, shortened: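 Keratinocyte plus foreskin fibroblast human primary skin co-culture was dosed with chemical and MMP-9 was quantified by ELISA 24 h later. Bidirectional curve fitting used DMSO as negative control and activity baseline.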
# [6] = read-out: urokinase plasminogen activator (uPA), PLAU (gene 5328); test: BSK_KF3CT_uPA: BioMAP Diversity Plus: KF3CT Assay for urokinase plasminogen activator (uPA) Biomarker Activity (AID 2283075); conditions: primary human keratinocytes with fibroblasts; actives raise or lower the signal
# Procedure, shortened: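 Human keratinocyte plus foreskin fibroblast primary co-culture exposed to chemical for 24 h. uPA levels were quantified by ELISA, and activity was fitted bidirectionally against a DMSO negative-control baseline.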
# [7] = read-out: CD40, CD40 (gene 958); test: BSK_LPS_CD40: BioMAP Diversity Plus: LPS Assay for CD40 Biomarker Activity (AID 2283076); conditions: primary human HUVEC with PBMC; actives raise or lower the signal
# Procedure, shortened: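 HUVEC plus PBMC co-culture stimulated with LPS; CD40 quantified by ELISA 24 h after compound dosing. Fitting was bidirectional relative to DMSO. SRB staining of parallel cultures flagged overt cytotoxicity.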
# [8] = read-out: E-selectin (Homo sapiens) (UniProt P16581); test: BSK_LPS_Eselectin: BioMAP Diversity Plus: LPS Assay for Eselectin Biomarker Activity (AID 2283077); conditions: primary human HUVEC with PBMC; actives raise or lower the signal
# Procedure, shortened: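 Human umbilical vein endothelial cells co-cultured with PBMC under LPS stimulation; cell-surface E-selectin measured by ELISA 24 h after dosing. Change in either direction versus DMSO, with SRB total-protein staining in parallel cultures for cytotoxicity.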
# [9] = BSK_LPS_SRB: Viability Assessment in the BioMAP Diversity Plus: LPS Assay (AID 2283079); conditions: primary human HUVEC with PBMC;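 also: total protein by sulforhodamine B absorbance as a cytotoxicity measure; measured one day after compound addition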
# Procedure, shortened: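 Co-culture of human umbilical vein endothelial cells and PBMC, read 24 h after dosing. Total protein by 0.1% SRB staining after 10% TCA fixation, absorbance at 560 nm; bidirectional fit against DMSO.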
# [10] = read-out: Interleukin-1 alpha (IL1a), IL1A (gene 3552); test: BSK_LPS_IL1a: BioMAP Diversity Plus: LPS Assay for Interleukin-1 alpha (IL1a) Biomarker Activity (AID 2283080); conditions: primary human HUVEC with PBMC; actives raise or lower the signal
# Procedure, shortened: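 Human umbilical vein endothelial cells co-cultured with PBMC and stimulated with LPS; IL-1a measured by ELISA 24 h after dosing. Bidirectional fitting against DMSO; cytotoxicity checked by SRB staining in parallel cultures.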
# [11] = read-out: Monocyte Chemoattractant Protein-1 (MCP1), CCL2 (gene 6347); test: BSK_LPS_MCP1: BioMAP Diversity Plus: LPS Assay for Monocyte Chemoattractant Protein-1 (MCP1) Biomarker Activity (AID 2283081); conditions: primary human HUVEC with PBMC; actives raise or lower the signal
# Procedure, shortened: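 Human umbilical vein endothelial cells co-cultured with PBMC, LPS-stimulated; secreted MCP-1 measured by ELISA 24 h after compound addition. Bidirectional curve fitting against DMSO baseline; SRB total-protein staining in parallel cultures for cytotoxicity.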
# [12] = BSK_LPS_PGE2: BioMAP Diversity Plus: LPS Assay for Prostaglandin E2 (PGE2) Biomarker Activity (AID 2283082); conditions: primary human HUVEC with PBMC; actives raise or lower the signal
# Procedure, shortened: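 HUVEC plus PBMC co-culture stimulated with LPS; secreted PGE2 quantified by ELISA 24 h after chemical dosing. Activity fitted bidirectionally against DMSO as negative control and baseline; parallel SRB total-protein staining served as cytotoxicity check.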
# [13] = read-out: Macrophage colony-stimulating factor (MCSF), CSF1 (gene 1435); test: BSK_LPS_MCSF: BioMAP Diversity Plus: LPS Assay for Macrophage colony-stimulating factor (MCSF) Biomarker Activity (AID 2283083); conditions: primary human HUVEC with PBMC; actives raise or lower the signal
# Procedure, shortened: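 HUVEC–PBMC co-culture, M-CSF measured by ELISA 24 h after chemical dosing. Fitted in both directions relative to DMSO as negative control; overt cytotoxicity assessed by SRB total-protein staining in parallel cultures.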
# [14] = read-out: Tissue Factor, F3 (gene 2152); test: BSK_LPS_TissueFactor: BioMAP Diversity Plus: LPS Assay for Tissue Factor Biomarker Activity (AID 2283084); conditions: primary human HUVEC with PBMC; actives raise or lower the signal
# Procedure, shortened: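 Human umbilical vein endothelial cells co-cultured with PBMC were dosed with compound. Cell-surface CD142 was measured by ELISA 24 h later. Activity was fitted bidirectionally against DMSO, with SRB total-protein staining in parallel cultures for cytotoxicity.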
# [15] = read-out: Tumor necrosis factor (Homo sapiens) (UniProt P01375); test: BSK_LPS_TNFa: BioMAP Diversity Plus: LPS Assay for Tumour Necrosis Factor alpha (TNFa) Biomarker Activity (AID 2283085); conditions: primary human HUVEC with PBMC; actives raise or lower the signal;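 as to AC50: TNFa protein level quantified by ELISA in the co-culture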
# Procedure, shortened: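 Human umbilical vein endothelial cells co-cultured with PBMC were exposed to test chemical and TNFa measured by ELISA 24 h after dosing. Bidirectional curve fitting was done relative to DMSO as negative control and baseline.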
# [16] = read-out: Vascular cell adhesion molecule 1 (VCAM1), VCAM1 (gene 7412); test: BSK_LPS_VCAM1: BioMAP Diversity Plus: LPS Assay for Vascular cell adhesion molecule 1 (VCAM1) Biomarker Activity (AID 2283086); conditions: primary human HUVEC with PBMC; actives raise or lower the signal
# Procedure, shortened: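 Human umbilical vein endothelial cells co-cultured with peripheral blood mononuclear cells under LPS stimulation were exposed to test chemical for 24 h. VCAM-1 levels were then measured by ELISA, with bidirectional curve fitting relative to DMSO as negative control and baseline.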
# [17] = read-out: CD38, CD38 (gene 952); test: BSK_SAg_CD38: BioMAP Diversity Plus: SAg Assay for CD38 Biomarker Activity (AID 2283087); conditions: primary human HUVEC with PBMC; actives raise or lower the signal
# Procedure, shortened: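 Fluorescence ELISA of cell-surface CD38 served as the read-out, with either increase or decrease fitted against DMSO controls. Cells were a human umbilical vein endothelium plus PBMC co-culture under SEB/TSST-1 stimulation, measured 24 h after dosing.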
# [18] = read-out: CD40, CD40 (gene 958); test: BSK_SAg_CD40: BioMAP Diversity Plus: SAg Assay for CD40 Biomarker Activity (AID 2283088); conditions: primary human HUVEC with PBMC; actives raise or lower the signal
# Procedure, shortened: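 HUVEC plus PBMC co-culture, superantigen-activated, with CD40 read by ELISA 24 h after dosing. Curves fitted in both directions against DMSO. Overt cytotoxicity checked by parallel SRB total-protein staining.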
# [19] = read-out: CD69, CD69 (gene 969); test: BSK_SAg_CD69: BioMAP Diversity Plus: SAg Assay for CD69 Biomarker Activity (AID 2283089); conditions: primary human HUVEC with PBMC; actives raise or lower the signal;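 as to AC50: cell surface CD69 protein quantified by ELISA with fluorescence detection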
# Procedure, shortened: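 ELISA, fluorescence read-out: CD69 on human umbilical vein endothelial cell + PBMC co-culture, 24 h post-dosing. Gain or loss of signal fitted bidirectionally against DMSO baseline.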
# Chain of E-selectin (Homo sapiens) (P16581 whole entry, looked up): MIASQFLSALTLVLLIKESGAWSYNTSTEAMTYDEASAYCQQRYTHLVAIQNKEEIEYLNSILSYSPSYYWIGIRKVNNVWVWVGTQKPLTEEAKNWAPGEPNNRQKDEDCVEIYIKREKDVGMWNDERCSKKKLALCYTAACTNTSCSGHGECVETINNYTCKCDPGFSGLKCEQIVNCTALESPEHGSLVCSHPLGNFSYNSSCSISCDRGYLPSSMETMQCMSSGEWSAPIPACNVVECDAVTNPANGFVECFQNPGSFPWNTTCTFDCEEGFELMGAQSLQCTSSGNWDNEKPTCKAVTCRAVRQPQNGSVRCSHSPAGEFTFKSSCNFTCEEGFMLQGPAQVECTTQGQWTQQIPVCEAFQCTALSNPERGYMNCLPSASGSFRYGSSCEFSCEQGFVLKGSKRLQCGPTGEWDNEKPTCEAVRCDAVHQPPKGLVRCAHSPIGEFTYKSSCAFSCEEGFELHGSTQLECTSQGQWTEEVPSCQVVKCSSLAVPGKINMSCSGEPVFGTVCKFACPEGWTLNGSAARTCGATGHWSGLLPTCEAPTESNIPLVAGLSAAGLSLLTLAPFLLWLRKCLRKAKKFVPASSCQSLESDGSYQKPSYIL
# Chain of Tumor necrosis factor (Homo sapiens) (P01375 whole entry, looked up): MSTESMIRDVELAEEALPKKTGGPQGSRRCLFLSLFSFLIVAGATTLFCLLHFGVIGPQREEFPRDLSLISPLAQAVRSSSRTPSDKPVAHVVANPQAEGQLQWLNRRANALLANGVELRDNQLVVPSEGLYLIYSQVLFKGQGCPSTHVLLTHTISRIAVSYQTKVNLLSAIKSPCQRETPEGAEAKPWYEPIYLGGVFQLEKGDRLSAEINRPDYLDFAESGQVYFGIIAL
smiles,measurement,setting,value
CC[C@H](C)C(=O)O[C@H]1C[C@H](O)C=C2C=C[C@H](C)[C@H](CC[C@@H](O)C[C@@H](O)CC(=O)O)[C@H]21,outcome,[1],inactive
same,outcome,[2],inactive
same,outcome,[3],inactive
same,outcome,[4],inactive
same,outcome,[5],inactive
same,outcome,[6],inactive
same,outcome,[7],inactive
same,outcome,[8],inactive
same,outcome,[9],inactive
same,outcome,[10],inactive
same,outcome,[11],inactive
same,outcome,[12],inactive
same,outcome,[13],inactive
same,outcome,[14],inactive
same,outcome,[15],inactive
same,outcome,[16],inactive
same,outcome,[17],inactive
same,outcome,[18],inactive
same,outcome,[19],inactive
COc1cc2c(c(OC)c1OC)-c1ccc(OC)c(=O)cc1[C@@H](NC(C)=O)CC2,outcome,[1],inactive
same,outcome,[2],inactive
same,outcome,[3],inactive
same,outcome,[4],inactive
same,AC50,[5],548 nM (active)
same,outcome,[6],inactive
same,AC50,[7],148 nM (active)
same,outcome,[8],inactive
same,AC50,[9],245 nM (active)
same,AC50,[10],827 nM (active)
same,outcome,[11],inactive
same,outcome,[12],inactive
same,AC50,[13],493 nM (active)
same,outcome,[14],inactive
same,AC50,[15],2.39 µM (active)
same,AC50,[16],431 nM (active)
same,AC50,[17],148 nM (active)
same,AC50,[18],218 nM (active)
same,AC50,[19],505 nM (active)
